In PubChem BioAssay AID1159580 (chemical genetic matrix, 2015):
The whole screen tested about 5,500 compounds, of which about 2,000 (36%) were called active. Not shown: some 18% with an inconclusive outcome. Cut-off read from the data, not from the text of the source: active = normalized growth mostly below about 0.91 (no sharp cut-off); inconclusive = no clear call, values can overlap the other calls; inactive = mostly above about 0.92. This is one part of the list.

Assay: chemical genetic growth profiling, strain panel (AID 1159580);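 note: tested at 20 µM; growth read once vehicle control cultures reached saturation at 30 °C; 1 = growth at the plate median or of vehicle wells; lower values mean less growth of the strain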
Conditions: S. cerevisiae deletion strains, growth OD

Measured: normalized growth

COC(=O)c1cnn(-c2c(Cl)cccc2Cl)c1C=C(C#N)C#N
active: locus YLR113W, strain HOG1, active compounds read low 0.748 | locus YPL256C, strain CLN2, active compounds read low 0.781
inactive: locus YAR019C, strain CDC15, active compounds read low 0.939 | locus YBL105C, strain PKC1, active compounds read low 0.957 | locus YBR135W, strain CKS1, active compounds read low 0.954 | locus YBR136W, strain MEC1, active compounds read low 0.952 | locus YBR160W, strain CDC28, active compounds read low 0.955 | locus YDL017W, strain CDC7, active compounds read low 0.953 | locus YDL028C, strain MPS1, active compounds read low 0.946 | locus YDL101C, strain DUN1, active compounds read low 0.944 | locus YDL108W, strain KIN28, active compounds read low 0.961 | locus YDL132W, strain cdc53, active compounds read low 0.942 | locus YDL214C, strain PRR2, active compounds read low 0.966 | locus YDR052C, strain DBF4, active compounds read low 0.948 | locus YDR054C, strain cdc34, active compounds read low 0.943 | locus YDR226W, strain ADK1, active compounds read low 0.956 | locus YDR477W, strain SNF1, active compounds read low 0.972 | locus YER123W, strain YCK3, active compounds read low 0.954 | locus YER133W, strain GLC7, active compounds read low 0.922 | locus YFL009W, strain cdc4, active compounds read low 0.936 | locus YFL029C, strain CAK1, active compounds read low 0.954 | locus YFR003C, strain YPI1, active compounds read low 0.95 | locus YFR019W, strain FAB1, active compounds read low 0.966 | locus YFR028C, strain CDC14, active compounds read low 0.949 | locus YGR040W, strain KSS1, active compounds read low 0.944 | locus YGR052W, strain FMP48, active compounds read low 0.93 | locus YGR092W, strain DBF2, active compounds read low 0.912 | locus YHR079C, strain IRE1, active compounds read low 0.775 | locus YHR082C, strain KSP1, active compounds read low 1.1 | locus YHR205W, strain SCH9, active compounds read low 1 | locus YIL147C, strain SLN1, active compounds read low 0.947 | locus YJL095W, strain BCK1, active compounds read low 0.782 | locus YJL128C, strain PBS2, active compounds read low 0.969 | locus YJL157C, strain FAR1, active compounds read low 0.962 | locus YJR016C, strain ILV3, active compounds read low 0.955 | locus YJR066W, strain TOR1 (second series), active compounds read low 0.964 | locus YJR066W, strain TOR1, active compounds read low 1.08 | locus YKL048C, strain ELM1, active compounds read low 0.922 | locus YKL067W, strain YNK1, active compounds read low 0.955 | locus YKL101W, strain HSL1, active compounds read low 0.958 | locus YKL193C, strain SDS22, active compounds read low 0.949 | locus YKL203C, strain TOR2, active compounds read low 1.03 | locus YLR133W, strain CKI1, active compounds read low 0.968 | locus YLR403W, strain SFP1, active compounds read low 0.975 | locus YML070W, strain DAK1, active compounds read low 0.961 | locus YMR001C, strain CDC5, active compounds read low 0.953 | locus YMR205C, strain PFK2 (second series), active compounds read low 0.975 | locus YMR277W, strain FCP1, active compounds read low 0.949 | locus YNL006W, strain LST8, active compounds read low 0.955 | locus YNL020C, strain ARK1, active compounds read low 0.969 | locus YNL161W, strain CBK1, active compounds read low 0.94 | locus YNL183C, strain NPR1, active compounds read low 0.863 | locus YNL207W, strain RIO2, active compounds read low 0.95 | locus YNL222W, strain SSU72, active compounds read low 0.966 | locus YNL307C, strain MCK1 (second series), active compounds read low 0.986 | locus YOL078W, strain AVO1, active compounds read low 0.946 | locus YOL136C, strain PFK27, active compounds read low 0.969 | locus YOR061W, strain CKA2, active compounds read low 0.95 | locus YOR119C, strain RIO1, active compounds read low 0.961 | locus YOR231W, strain MKK1, active compounds read low 0.797 | locus YOR329C, strain SCD5, active compounds read low 0.947 | locus YPL031C, strain PHO85, active compounds read low 0.948 | locus YPL153C, strain RAD53, active compounds read low 0.938 | locus YPL204W, strain HRR25, active compounds read low 0.956 | locus YPL209C, strain IPL1, active compounds read low 0.954 | locus YPR025C, strain CCL1, active compounds read low 0.942 | locus YPR106W, strain ISR1, active compounds read low 0.942 | locus YPR111W, strain DBF20, active compounds read low 0.953 | strain NNK1, active compounds read low 0.969 | strain TSCII, active compounds read low 0.943
